# In PubChem BioAssay AID651640 (Broad Institute, 2012):
# Screen size: about 350,000 compounds; about 6,000 (1.7%) were called active. Not shown: some 5% with an inconclusive outcome. The list comes from a sample in which actives are over-represented; it also holds similar structures and randomly drawn compounds. Values without a mark were called inactive. Rule as the data show it: active = CPE inhibition above about 20% (passing the limit was not always enough); inconclusive = no clear call, values can overlap the other calls; tested in BHK-21 cells.
# Experiment: inhibitors of DENV2 cytopathic effect, primary screen, cell-based, plate reader, single concentration (AID 651640);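 also: 0% = median of neutral control wells and 100% = median of positive control wells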
# Details: DENV2-infected cells, cytopathic effect rescue, at 9.99 µM, hits give high values
row,SMILES,CPE inhibition
1,O=C(C[C@@H]1C[C@H]2c3cc(NS(=O)(=O)c4ccc(F)cc4)ccc3O[C@H]2[C@H](CO)O1)NC1CCCC1,-5.59%
2,CC(C)NC(=O)N(C)C[C@@H]1Oc2ccc(NC(=O)Cn3cnnn3)cc2CC(=O)N([C@H](C)CO)C[C@H]1C,-6.63%
3,O=C(CN1CCN(c2ccccc2)CC1)Nc1ccc(F)cc1,-6.81%
4,O=C(NCc1ccccc1)C1CNCC(C(=O)NCc2ccccc2)C1 (stereo not given),-5.52%
5,CC(=O)N[C@H]1CC[C@H](CCNC(=O)C2CC2)O[C@H]1CO,-5.24%
6,C[C@H]1CN([C@@H](C)CO)C(=O)c2cccc(NC(=O)Nc3ccccc3)c2O[C@@H]1CN(C)S(=O)(=O)c1ccc(F)cc1,13.7%
7,CCCN(C)C[C@H]1Oc2ncc(-c3ccccc3OC)cc2C(=O)N([C@H](C)CO)C[C@@H]1C,14.5%
8,CN1OC[C@@H]2CN(C(=O)c3cccnc3)[C@H](c3ccc(N4CCCCC4)cc3)C[C@@H]21,42.6% (active)
9,COc1ccccc1NC(=O)N[C@H]1C=C[C@@H](CC(=O)N[C@@H](C)c2ccccc2)O[C@@H]1CO,20.2% (active)
10,COC(=O)CN1C(=O)[C@H]2[C@@H](/C=C/c3ccccc3)N3C(=O)CN(Cc4ccccc4)C(=O)[C@@]3(Cc3ccccc3)[C@H]2C1=O,-11.1%
11,C[C@@H]1CN([C@H](C)CO)S(=O)(=O)c2ccc(C#CCC3CCCC3)cc2O[C@H]1CN(C)Cc1ccc(C(=O)O)cc1,41.8% (active)
12,COc1ccc(NC(=O)N(C)C[C@H]2OCCCC[C@@H](C)Oc3ccc(NC(=O)NC4CCCCC4)cc3C(=O)N([C@H](C)CO)C[C@H]2C)cc1,9.97%
13,CCCN1[C@H](C(=O)NC2Cc3ccccc3C2)[C@@H](CO)[C@@H]2Cn3c(cccc3=O)[C@@H]21,-9.85%
14,CO[C@@H]1CN(C)C(=O)c2ccc(NC(=O)C3CC3)cc2OC[C@H](C)N(C(C)=O)C[C@H]1C,7.67%
15,CCCC(=O)Nc1ccc2c(c1)C(=O)N(C)[C@H]1CC[C@@H](CC(=O)NCc3ccccc3)O[C@@H]1CO2,-7.15%
16,Cc1noc(C)c1S(=O)(=O)Nc1ccc2c(c1)CC(=O)N([C@@H](C)CO)C[C@H](C)[C@H](CN(C)C(=O)Nc1ccccc1)O2,-4.97%
17,CCN(C[C@H]1[C@H](c2ccc(-c3ccccc3)cc2)[C@H](CO)N1CC1CC1)C(C)=O,-11.4%
18,OC[C@H]1[C@@H](c2ccc(C#Cc3ccccc3F)cc2)[C@H]2CN(CC3CCOCC3)CCCCN21,-16.8%
19,CSc1ccc(Oc2cccc3c2S(=O)(=O)N([C@H](C)c2ccccc2)C[C@@H](COCc2ccccc2)O3)cc1C,12%
20,COc1cccc(-c2ccc3n(c2=O)C[C@H]2[C@H](CO)[C@@H](C(=O)N4CCCCC4)N(C)[C@@H]32)c1,5.67%
21,C[C@H]1CN([C@@H](C)CO)C(=O)c2cc(NC(=O)C3CC3)ccc2O[C@@H]1CN(C)S(=O)(=O)c1cn(C)cn1,-4.92%
22,COc1ccc(C#Cc2cnc3c(c2)C(=O)N([C@H](C)CO)C[C@H](C)[C@@H](CN(C)C)O3)cc1,19.9%

row,SMILES,CPE inhibition
1,OC[C@@H]1[C@H](c2ccc(C#Cc3ccccc3)cc2)[C@@H]2CN(Cc3cncnc3)CCCCN12,4.64%
2,CCN(CC(=O)NCc1cccs1)C(=O)/C=C/c1ccc(C)cc1,13.7%
3,COc1ccc(-c2cc(NC=O)c3ncc(-c4cc(OC)c(OC)c(OC)c4)n3c2)c(OC)c1,42.3% (active)
4,Cc1noc(C)c1S(=O)(=O)N(C)C[C@@H]1OCCCC[C@@H](C)Oc2ccc(NS(=O)(=O)c3ccccc3)cc2C(=O)N([C@H](C)CO)C[C@@H]1C,-8.98%
5,CC(C)NC(=O)N(C)C[C@H]1Oc2cc(-c3cncnc3)ccc2S(=O)(=O)N([C@@H](C)CO)C[C@H]1C,12.5%
6,C/C=C/c1ccc([C@H]2[C@@H](CO)N[C@@H]2CN(CC)C(=O)CN2CCOCC2)cc1,-9.22%
7,Cc1ccccc1-c1ccc2c(c1)O[C@@H](CN(C)Cc1ccncc1)[C@@H](C)CN([C@H](C)CO)S2(=O)=O,7.62%
8,O=C(Cc1ccncc1)N1C[C@@H]2N[C@H](C1)C2c1ccc(-c2ccc(F)cc2)cc1 (stereo not given in full),21.5% (active)
9,CCC(=O)N1C[C@@H](C)[C@@H](OC)CN(C)C(=O)c2ccc(NC(=O)C3CCCCC3)cc2OC[C@@H]1C,-0.243%
10,O=C(C[C@H]1CC[C@@H](NC(=O)CC2CC2)[C@@H](CO)O1)NCc1ccccc1,3.95%
11,CN(Cc1cccc2ncccc12)C(=O)CC1C(=O)NCCN1Cc1ccc(F)cc1 (stereo not given),2.99%
12,O=C(O)C1CCCCC1C(=O)N1CCN(S(=O)(=O)c2ccc(F)cc2)CC1 (stereo not given),70.6% (active)
13,C[C@@H]1CN([C@H](C)CO)C(=O)c2cc(-c3ccc(C#N)cc3)cnc2O[C@@H]1CN(C)C(=O)Nc1ccccc1,-5.47%
14,COc1ccc(C2CC(c3cccs3)=NN2C(=O)CSc2nncs2)cc1OC (stereo not given),6.81%
15,CO[C@H]1CN(C)C(=O)c2ccc(NS(=O)(=O)c3cn(C)cn3)cc2OC[C@H](C)N(C)C[C@H]1C,-10.1%
16,Cc1cccc(C(=O)O)c1[N+](=O)[O-],29.4% (active)
17,CN1C(=O)c2cc(NC(=O)c3cccs3)ccc2OC[C@H]2O[C@@H](CC(=O)NCC3CC3)CC[C@@H]21,-3.31%
18,CCC(=O)N1CC2(C1)CN(Cc1ccccc1Cl)[C@@H](CO)c1[nH]c3cc(OC)ccc3c12,1.97%
19,Nc1[nH]c(C(=O)c2ccc(Br)cc2)c(-c2ccc3c(c2)OCO3)c1C(=O)NCCc1c[nH]c2ccccc12,9.1%
20,CC(C)NC(=O)N(C)C[C@H]1Oc2ccc(N(C)C)cc2C(=O)N([C@@H](C)CO)C[C@H]1C,-2.75%
21,CCC(=O)N(C)C[C@@H]1Oc2cc(C#CCOC)ccc2S(=O)(=O)N([C@H](C)CO)C[C@H]1C,-10.5%
22,CCN1C(=O)N[C@@H](CCc2ccccc2)C(C(=O)OC)=C1C,-5.47%

row,SMILES,CPE inhibition
1,N#Cc1c(-c2ccccc2)nc(SCc2cccc(C(F)(F)F)c2)[nH]c1=O,-3.77%
2,CO[C@H]1CN(C)C(=O)c2ccc(NC(C)=O)cc2OC[C@@H](C)N(C(=O)c2ccccn2)C[C@@H]1C,-11.8%
3,CC(C)CC#Cc1ccc2c(c1)O[C@H](CN(C)C(=O)Cc1cccnc1)[C@H](C)CN([C@@H](C)CO)S2(=O)=O,-0.534%
4,COc1ccc2c3c(n(C)c2c1)[C@@H](CO)N(C(=O)c1cccnc1)CC31CCN(C(=O)c2cccnc2)CC1,-1.97%
5,O=C(C[C@@H]1CC[C@@H]2[C@H](COC[C@H](O)CN2S(=O)(=O)c2ccc(Cl)cc2)O1)N[C@@H]1CCN(Cc2ccccc2)C1,3.99%
6,COc1ccccc1S(=O)(=O)N[C@H]1CC[C@@H](CC(=O)NCc2cc(F)cc(F)c2)O[C@H]1CO,-1.83%
7,C[C@H](CO)N1C[C@H](C)[C@@H](CN(C)Cc2ccccn2)Oc2ncc(C3=CCCC3)cc2C1=O,49.6% (active)
8,CN1OC[C@@H]2CN(C(=O)C(C)(C)C)[C@H](c3ccc(-n4ccnc4)cc3)C[C@@H]21,-4.59%
9,C[C@H]1CN([C@@H](C)CO)S(=O)(=O)c2ccc(-c3ccncc3)cc2O[C@H]1CN(C)S(C)(=O)=O,8.89%
10,CCCN1C[C@@H](C)[C@@H](OC)CN(C)C(=O)c2cc(NC(=O)c3ccccc3)ccc2OC[C@H]1C,-10.4%
11,CCC(=O)Nc1ccc2c(c1)C(=O)N(C)C[C@H](OC)[C@H](C)CN(CCC(F)(F)F)[C@H](C)CO2,-10.4%
12,O=C(Nc1ccccc1)N[C@@H]1CC[C@H](CCNS(=O)(=O)c2ccccc2F)O[C@@H]1CO,-0.044%
13,C[C@@H]1CCCCO[C@H](CN(C)CC2CC2)[C@@H](C)CN([C@H](C)CO)C(=O)c2cc(NC(=O)Cc3ccccc3)ccc2O1,13.5%
14,O=C(C[C@@H]1CC[C@H]2[C@@H](COC[C@H](O)CN2S(=O)(=O)c2ccc(F)cc2)O1)N[C@H]1CCN(Cc2ccccc2)C1,24.2% (active)
15,COc1ccc(C#Cc2ccc3c(c2)[C@H]2[C@H](CCN2Cc2nccs2)[C@@H](CO)N3)cc1,27.7% (active)
16,C[C@H]1CN([C@@H](C)CO)C(=O)c2cccc(NC(=O)Nc3ccccc3)c2O[C@@H]1CN(C)C(=O)Nc1cccc2ccccc12,13.2%
17,O=C(Nc1ccccc1)N1C[C@H]2[C@@H](c3ccccc31)[C@@H](CO)N2Cc1cocn1,-3.04%
18,COc1ccc2c(c1)[C@H]1[C@H](CO2)[C@H](c2ccccc2)[C@]2(C)C(=O)Nc3cc(F)c(F)cc3C(=O)N12,-1.62%
19,C/C=C\C=C\C(=O)N1CC2(CC(c3cccc(NC(=O)/C(C)=C\C)c3)=NO2)C[C@H]1C(N)=O (stereo not given in full),11.7%
20,C[C@H]1CN([C@@H](C)CO)C(=O)c2cccc(NC(=O)Nc3ccccc3)c2O[C@H]1CN(C)C(=O)Nc1cccc2ccccc12,3.97%
21,CCNC(=O)C[C@@H]1CC[C@H]2[C@@H](COc3ccc(NC(=O)NC(C)C)cc3C(=O)N2C)O1,-7.53%
